The text below walks through data of PubChem BioAssay (NCATS).

The structures appear in SMILES notation. Inconclusive results are not listed. Entries that show only a call come without a potency. Active and inactive are the calls of the source. Calls follow the shape of the dose curve; as a rule, active = well fitted curve in the direction sought with a large enough effect; inconclusive = small, poorly fitted or top-dose-only effect, or another doubt; inactive = no such curve, though single readings can be large; an effect the other way counts as inactive or inconclusive.
Potency is read from the fitted curve at half-maximal effect.

The nature of one assay: qHTS of pediatric cancer cell lines to identify multiple opportunities for drug repurposing: Confirmatory screen for MG 63 (6-TG R) cells (AID 1347119). Also: nearly all actives have a fitted effect of over 55% in size. The following applies: MG-63 (6-TG resistant) osteosarcoma viability; series mostly up to 45.9 µM. Put shortly:
(§1)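 Cells (500-1,000/well) rested 5 h, then received compounds for 48 h; metabolically active cells were measured by CellTiter-Glo luminescence. Final concentrations spanned up to 46 µM (MIPE, 11-point) or 0.59 nM-46 µM (NPC, 8-point) in primary screens, 11-point in follow-ups.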
On the technique in general: Quantitative high-throughput screening tests each substance at several concentrations.
For the compound `CN1N=C(N)c2cn([C@@H]3O[C@H](COP(=O)(O)O)[C@@H](O)[C@@H]3O)c3ncnc1c23`, the Potency is 0.827 µM (active).

With `FC(F)(F)c1ccc(C=Cc2nc(COc3ccc(CCCCn4ccnn4)cc3)co2)cc1`, the Potency was 0.261 µM (active).

Take `CN1CCN(c2ncc(-c3cc(Cl)cc(Cl)c3Cl)c(N)n2)CC1`: the Potency entry was “inactive”.

On to `CC(C)CN(C[C@@H](O)[C@H](Cc1ccccc1)NC(=O)O[C@H]1CO[C@H]2OCC[C@H]21)S(=O)(=O)c1ccc(N)cc1`, for which the Potency entry is “inactive”.

Regarding `N#CC(=C1Nc2ccccc2S1)c1ccnc(OCc2ccc(CN3CCOCC3)cc2)n1`, the Potency entry was “inactive”.

With `CN(C)CCN(C)C(=O)c1ccc(NC(=O)Nc2ccc(-c3nc(N4CCOCC4)c4ccn(CC(F)(F)F)c4n3)cc2)cc1`, the Potency was 0.329 µM (active).

As for `CNC(=O)[C@H](CC1=CN=C2C=CCC=C12)NC(=O)[C@@H](CC(=O)NO)CC(C)C`, the Potency was 1.47 µM (active).

Regarding `COc1cc2ncnc(Nc3cc(Br)c(O)c(Br)c3)c2cc1OC`, the Potency result was “inactive”.

For `O=c1[nH]nc(OCCCc2ccc(Cl)cc2)c(NCc2cccnc2)c1Br`, the Potency is 5.22 µM (active).

Regarding `CC1(COc2ccc3c(c2)ncn3-c2ccc3cccc(N4CCC(N)CC4)c3n2)COC1`, the Potency result was “inactive”.

A further assay can be described thus: qHTS of pediatric cancer cell lines to identify multiple opportunities for drug repurposing: Confirmatory screen for control Hh wild type fibroblast cells (AID 1347121). Also: nearly all actives have a fitted effect of over 70% in size. Particulars: viability qHTS; series mostly up to 45.9 µM. In a few lines:
as §1
Take `FC(F)(F)c1ccc(C=Cc2nc(COc3ccc(CCCCn4ccnn4)cc3)co2)cc1`: the Potency was 0.369 µM (active).

As for `CN1CCN(c2ncc(-c3cc(Cl)cc(Cl)c3Cl)c(N)n2)CC1`, the Potency entry was “inactive”.

With `CC(C)CN(C[C@@H](O)[C@H](Cc1ccccc1)NC(=O)O[C@H]1CO[C@H]2OCC[C@H]21)S(=O)(=O)c1ccc(N)cc1`, the Potency entry was “inactive”.

For the compound `O=C(c1ccc(F)c(F)c1Nc1ccc(I)cc1F)N1CC(O)([C@H]2CCCCN2)C1`, the Potency result was “inactive”.

As for `N#CC(=C1Nc2ccccc2S1)c1ccnc(OCc2ccc(CN3CCOCC3)cc2)n1`, the Potency result is “inactive”.

For `COc1cc2c(cc1OC)[C@@H]1Cc3ccc(OC)c(OC)c3CN1CC2`, the Potency entry is “inactive”.

For `Cc1nn(Cc2ccccc2Cl)c(C)c1CN(C)CC(O)COc1ccc(Cl)cc1` (stereo not given), the Potency entry was “inactive”.

For `O=C1NC(=O)C(c2cnc3ccccn23)=C1c1cn2c3c(cccc13)CN(C(=O)N1CCOCC1)CC2`, the Potency entry is “inactive”.

With `CC(C)C[C@H](NC(=O)c1cc2ccccc2s1)C(=O)N1CCN(C(=O)[C@H](CO)NS(=O)(=O)c2ccc(Cl)cc2Cl)CC1`, the Potency entry is “inactive”.

As to `COc1cc2ncnc(Nc3cc(Br)c(O)c(Br)c3)c2cc1OC`, the Potency entry is “inactive”.

Turning to `COc1cc2c(cc1Cc1cccc(Cl)c1F)c(=O)c(C(=O)O)cn2[C@H](CO)C(C)C`, the Potency result is “inactive”.

For the compound `O=c1[nH]nc(OCCCc2ccc(Cl)cc2)c(NCc2cccnc2)c1Br`, the Potency is 10.4 µM (active).

Turning to `CC1(COc2ccc3c(c2)ncn3-c2ccc3cccc(N4CCC(N)CC4)c3n2)COC1`, the Potency entry is “inactive”.

A short description of another assay: qHTS of pediatric cancer cell lines to identify multiple opportunities for drug repurposing: Confirmatory screen for U-2 OS cells (AID 1347122). Also: nearly all actives have a fitted effect of over 65% in size. The following applies: U-2 OS osteosarcoma cell viability; series mostly up to 45.9 µM. In a few lines:
as §1
As for `FC(F)(F)c1ccc(C=Cc2nc(COc3ccc(CCCCn4ccnn4)cc3)co2)cc1`, the Potency was 0.261 µM (active).

For `CN1CCN(c2ncc(-c3cc(Cl)cc(Cl)c3Cl)c(N)n2)CC1`, the Potency entry was “inactive”.

As to `CC(C)CN(C[C@@H](O)[C@H](Cc1ccccc1)NC(=O)O[C@H]1CO[C@H]2OCC[C@H]21)S(=O)(=O)c1ccc(N)cc1`, the Potency result is “inactive”.

Take `O=C(c1ccc(F)c(F)c1Nc1ccc(I)cc1F)N1CC(O)([C@H]2CCCCN2)C1`: the Potency is 2.61 µM (active).

Regarding `N#CC(=C1Nc2ccccc2S1)c1ccnc(OCc2ccc(CN3CCOCC3)cc2)n1`, the Potency result is “inactive”.

Consider `COc1cc2c(cc1OC)[C@@H]1Cc3ccc(OC)c(OC)c3CN1CC2`, for which the Potency entry is “inactive”.

For the compound `Cc1nn(Cc2ccccc2Cl)c(C)c1CN(C)CC(O)COc1ccc(Cl)cc1` (stereo not given), the Potency is 18.5 µM (active).

For the compound `O=C1NC(=O)C(c2cnc3ccccn23)=C1c1cn2c3c(cccc13)CN(C(=O)N1CCOCC1)CC2`, the Potency entry is “inactive”.

For `CC(C)C[C@H](NC(=O)c1cc2ccccc2s1)C(=O)N1CCN(C(=O)[C@H](CO)NS(=O)(=O)c2ccc(Cl)cc2Cl)CC1`, the Potency was 0.0293 µM (active).

In the case of `CN(C)CCN(C)C(=O)c1ccc(NC(=O)Nc2ccc(-c3nc(N4CCOCC4)c4ccn(CC(F)(F)F)c4n3)cc2)cc1`, the Potency is 3.69 µM (active).

Take `CNC(=O)[C@H](CC1=CN=C2C=CCC=C12)NC(=O)[C@@H](CC(=O)NO)CC(C)C`: the Potency is 4.14 µM (active).

In the case of `COc1cc2c(cc1Cc1cccc(Cl)c1F)c(=O)c(C(=O)O)cn2[C@H](CO)C(C)C`, the Potency entry is “inactive”.

In the case of `O=c1[nH]nc(OCCCc2ccc(Cl)cc2)c(NCc2cccnc2)c1Br`, the Potency is 7.37 µM (active).

Consider `CC1(COc2ccc3c(c2)ncn3-c2ccc3cccc(N4CCC(N)CC4)c3n2)COC1`, for which the Potency was 10.4 µM (active).

The next assay can be described thus: qHTS of pediatric cancer cell lines to identify multiple opportunities for drug repurposing: Confirmatory screen for Rh41 cells (AID 1347123).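 Also: 48 h compound exposure; nearly all actives have a fitted effect of over 60% in size.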 Particulars: Rh41 rhabdomyosarcoma cells, viability/cytotoxicity qHTS; series mostly up to 45.9 µM. Put shortly:
as §1
With `CN1N=C(N)c2cn([C@@H]3O[C@H](COP(=O)(O)O)[C@@H](O)[C@@H]3O)c3ncnc1c23`, the Potency is 1.17 µM (active).

As for `Nc1[nH]nc2nnc(-c3c(-c4ccccc4)nn4ccccc34)cc12`, the Potency result was “inactive”.

Take `CN1CCN(c2ncc(-c3cc(Cl)cc(Cl)c3Cl)c(N)n2)CC1`: the Potency entry is “inactive”.

For the compound `O=C(c1ccc(F)c(F)c1Nc1ccc(I)cc1F)N1CC(O)([C@H]2CCCCN2)C1`, the Potency is 14.7 µM (active).

`N#CC(=C1Nc2ccccc2S1)c1ccnc(OCc2ccc(CN3CCOCC3)cc2)n1`: the Potency entry is “inactive”.

On to `O=C1NC(=O)C(c2cnc3ccccn23)=C1c1cn2c3c(cccc13)CN(C(=O)N1CCOCC1)CC2`, for which the Potency is 0.0185 µM (active).

With `Cc1ccc2c(c1)C(=O)[C@]1(O)CCN(c3ccccc3)C1=N2`, the Potency was 11.7 µM (active).

Turning to `CC(C)C[C@H](NC(=O)c1cc2ccccc2s1)C(=O)N1CCN(C(=O)[C@H](CO)NS(=O)(=O)c2ccc(Cl)cc2Cl)CC1`, the Potency was 18.5 µM (active).

Consider `CN(C)CCN(C)C(=O)c1ccc(NC(=O)Nc2ccc(-c3nc(N4CCOCC4)c4ccn(CC(F)(F)F)c4n3)cc2)cc1`, for which the Potency is 0.208 µM (active).

Turning to `CNC(=O)[C@H](CC1=CN=C2C=CCC=C12)NC(=O)[C@@H](CC(=O)NO)CC(C)C`, the Potency was 2.93 µM (active).

For the compound `COc1cc2c(cc1Cc1cccc(Cl)c1F)c(=O)c(C(=O)O)cn2[C@H](CO)C(C)C`, the Potency is 16.5 µM (active).

Take `O=c1[nH]nc(OCCCc2ccc(Cl)cc2)c(NCc2cccnc2)c1Br`: the Potency is 10.4 µM (active).

Turning to `CC1(COc2ccc3c(c2)ncn3-c2ccc3cccc(N4CCC(N)CC4)c3n2)COC1`, the Potency is 8.27 µM (active).
